From PubChem BioAssay (NCATS) come the findings set out here.

Experiment [1] is described as follows: Viability qHTS for spleen associated tyrosine kinase inhibitor (SYKi) drug resistant MV4-11 cells (AID 1963824). Also: nearly all actives have a fitted effect of over 35% in size. Also: potency is read from the fitted curve at half-maximal effect. To be noted: SYKi-resistant MV4-11 viability, CellTiter-Glo, 72 h; series mostly up to 45 µM. An outline of the steps:
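SYK inhibitor-resistant MV4-11 AML cells, 500 per well, added to predispensed compounds and incubated 72 hr at 37 C, 5% CO2. Viability measured by CellTiter-Glo luminescence after 10 min at room temperature.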
A general note: qHTS replaces the single test concentration by a dilution series.

A short description of experiment [2]: Cellular viability qHTS for adrenocortical cancer (ACC) cell line SW-13 (AID 1963989).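 Also: cells grown in serum-free medium with ITS supplement; % is scaled to controls: 0 for no effect and ±100 for the full control effect; nearly all actives have a fitted effect of over 65% in size.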 The following applies: SW-13 ACC cells viability, CellTiter-Glo, 48 h; activity (max response): hits give low values. An outline of the steps: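 Viability was read as CellTiter-Glo luminescence after 48 h compound treatment (up to 46 uM final) of SW-13 cells grown serum-free; titration curves were fit with a four-parameter logistic model to give IC50 and efficacy.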

Experiment [3] can be described thus: Quantitative highthroughput screen to assess conditional lethalithy of NOMO1 cells grown in Human Plasma-Like Medium with dialyzed fetal bovine serum (HPLM+ds) (AID 1963878). Also: nearly all actives have a fitted effect of over 35% in size. Also: potency is read from the fitted curve at half-maximal effect.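 As to Viability: 100% = DMSO wells and 0% = empty wells on each plate.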 To be noted: NOMO1 AML cells in HPLM+ds, CellTiter-Glo viability, 48 h; series mostly up to 45.8 µM. The method, boiled down: (§1)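 Each medium arm—HPLM with 10% dialyzed FBS, or RPMI1640 with 5 mM glucose and 10% untreated or dialyzed FBS—was screened against an 11-point, 3-fold compound titration for 48 h at 37 °C, with CellTiter-Glo luminescence as endpoint.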
On the technique in general: In ATP-based viability assays light output follows the ATP content of the culture.

Experiment [4] in a line: Quantitative highthroughput screen to assess conditional lethalithy of P12 Ichikawa cells grown in Human Plasma-Like Medium with dialyzed fetal bovine serum (HPLM+ds) (AID 1963879). Also: nearly all actives have a fitted effect of over 35% in size. Also: potency is read from the fitted curve at half-maximal effect. To be noted: ATP luminescence, 48 h; Potency: viability; series mostly up to 45.8 µM. The method, boiled down:
as §1

Experiment [5] in a line: Quantitative highthroughput screen to assess conditional lethalithy of P12 Ichikawa cells grown in RPMI1640 with untreated serum (RPMI+s) (AID 1963881). Also: nearly all actives have a fitted effect of over 35% in size. Also: potency is read from the fitted curve at half-maximal effect.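 As to Viability: 100% = DMSO wells and 0% = empty wells without cells.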 To be noted: ATP luminescence, 48 h; Potency: viability; series mostly up to 45.8 µM. An outline of the steps: as §1
Experiment [6] in a line: Quantitative highthroughput screen to assess conditional lethalithy of SEM cells grown in Human Plasma-Like Medium with dialyzed fetal bovine serum (HPLM+ds) (AID 1963882). Also: nearly all actives have a fitted effect of over 35% in size. Also: potency is read from the fitted curve at half-maximal effect. To be noted: SEM B-ALL cells in HPLM+ds, CellTiter-Glo viability, 48 h; series mostly up to 45.8 µM. An outline of the steps: as §1
The nature of experiment [7]: Quantitative highthroughput screen to assess conditional lethalithy of SEM cells grown in RPMI1640 with unreated serum (RPMI+s) (AID 1963883). Also: nearly all actives have a fitted effect of over 35% in size. Also: potency is read from the fitted curve at half-maximal effect.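 As to Viability: 100% = DMSO wells and 0% = empty wells without cells.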 The following applies: SEM B-ALL cells, CellTiter-Glo viability, 48 h; series mostly up to 45.8 µM. The method, boiled down: as §1
Experiment [8] in a line: Quantitative highthroughput screen to assess conditional lethalithy of NOMO1 cells grown in RPMI1640 with untreated serum (RPMI+s) (AID 1963876). To be noted: NOMO1 AML cells in RPMI+serum, CellTiter-Glo viability, 48 h; series mostly up to 45.8 µM. An outline of the steps: as §1
Experiment [9] can be described thus: Quantitative highthroughput screen to assess conditional lethalithy of NOMO1 cells grown in RPMI1640 with dialyzed fetal bovine serum (RPMI+ds) (AID 1963877).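 Also: 100% = DMSO control wells and 0% = empty wells; nearly all actives have a fitted effect of over 30% in size.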 The following applies: NOMO1 in RPMI+dialyzed FBS viability, ATP luminescence, 48 h; series mostly up to 45.8 µM. An outline of the steps:
as §1

The nature of experiment [10]: Quantitative highthroughput screen to assess conditional lethalithy of P12 Ichikawa cells grown in RPMI1640 with dialyzed fetal bovine serum (RPMI+ds) (AID 1963880). The following applies: ATP luminescence, 48 h; Potency: P12-Ichikawa viability; series mostly up to 45.8 µM. The method, boiled down: as §1
Experiment [11] can be described thus: Quantitative highthroughput screen to assess conditional lethalithy of SEM cells grown in RPMI1640 with dialyzed fetal bovine serum (RPMI+ds) (AID 1963884). To be noted: SEM B-ALL cells, RPMI+dialyzed FBS, CellTiter-Glo viability, 48 h; series mostly up to 45.8 µM. An outline of the steps: as §1
The nature of experiment [12]: Cellular viability qHTS for adrenocortical cancer (ACC) cell line NCI-H295R (AID 1963990). Also: nearly all actives have a fitted effect of over 60% in size. Also: potency is read from the fitted curve at half-maximal effect. The following applies: CellTiter-Glo ATP luminescence, 48 h; series mostly up to 46.1 µM. The method, boiled down: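 CellTiter-Glo ATP luminescence, read 48 h after compound addition, measured viability of NCI-H295R adrenocortical cells grown serum-free with ITS. Final concentrations spanned up to 46 uM. Data normalized to DMSO and doxorubicin, fitted for IC50 and maximal response.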

Several values for one entry are separate records, joined by “and”; a condition that tells them apart may be missing. Equal entries are not always repeated. Inconclusive results are not listed. A number with no mark means an inactive call. Activity calls are given as the source filed them. Calls follow the shape of the dose curve; as a rule, active = well fitted curve in the direction sought with a large enough effect; inconclusive = small, poorly fitted or top-dose-only effect, or another doubt; inactive = no such curve, though single readings can be large; an effect the other way counts as inactive or inconclusive.

As for `C[C@]12CC[C@H](OC3OC(CO)C(O)C(O)C3OC3OC(CO)C(O)C(O)C3O)C[C@@H]1CC[C@@H]1C2CC[C@]2(C)[C@@H](C3=CC(=O)OC3)CC[C@]12O` (stereo partly specified), the Potency in experiment [1] is 5.44 µM (active).
Turning to `CCC(=O)O[C@@H]1C=C2CCC3C(CCC4(C)C3CC[C@@H]4OC(=O)CC)C2CC1` (stereo partly specified), the Potency entry in experiment [1] was “inactive”. The activity (max response) in [2] is 1.7%.
For the molecule `COc1ccc2c(c1OC)CN1CCc3cc4c(cc3C1C2)OCO4` (stereo unspecified), the Potency in experiment [1] was 4.11 µM (active); in experiment [3], 1.48 µM (active); in experiment [4], 2.64 µM (active); in [5] it was 1.87 µM (active); in experiment [6], 1.05 µM (active); in [7], 0.372 µM (active).
As to `Cn1cc(C2=C(c3cn(C4CCN(Cc5ccccn5)CC4)c4ccccc34)C(=O)NC2=O)c2ccccc21`, the Potency in [1] was 5.25 µM (active). In addition, the Potency entry in [8], in experiment [4] and in experiment [5] was “inactive” each time. For the same molecule, the activity (max response) in experiment [2] was -7.67% and -14.7%.
Take `CN1CCc2cc3c(cc2[C@H]1[C@@H]1OC(=O)c2c1ccc1c2OCO1)OCO3`: the Potency in [1] was 6.51 µM (active).
`C[C@]12CCC(=O)C=C1CC[C@@H]1[C@H]3CC[C@](C)(O)[C@@]3(C)CC[C@@H]12`: the Potency in experiment [1] is 21.9 µM (active); in experiment [12] it was 28.2 µM (active). Also, the Potency entry in experiment [9], in experiment [4], in experiment [10], in experiment [6], in experiment [7] and in [11] was “inactive” throughout.
For the molecule `CCCCCC[C@H]1C(=O)O[C@H](C)[C@H](NC(=O)c2cccc(NC=O)c2O)C(=O)O[C@@H](C)[C@@H]1OC(=O)CC(C)C`, the Potency in [1] is 0.105 µM (active). The Potency result in experiment [8], in experiment [9] and in [6] was “inactive” each time.
Regarding `CC(NC(C)(C)C)C(=O)c1cccc(Cl)c1` (stereo unspecified), the Potency entry in [1], in [10] and in [12] was “inactive” each time. In addition, in experiment [3], the Potency was 5.9 µM (active). Further, the activity (max response) in experiment [2] is 8.14% and 1.12%.
With `N=c1c2c(-c3ccccc3)c(-c3ccccc3)n(Cc3ccccc3)c2ncn1C1CCC(O)CC1` (stereo unspecified), the values for the Potency in experiment [1], in [3] and in experiment [12] were 0.372 µM (active), 16.6 µM (active) and 8.91 µM (active), respectively.
For the molecule `CCOC(=O)Nc1ccc(NCc2ccc(F)cc2)cc1N`, the Potency in experiment [1] is 18.6 µM (active). The Potency result in [10], in experiment [5] and in experiment [11] was “inactive” each time. Also, the activity (max response) in experiment [2] is -1.78%.
As for `O=C(O)CCCc1ccc(N(CCCl)CCCl)cc1`, the Potency entry in experiment [1] and in [12] was “inactive” in each case. Besides, in experiment [7], the Potency is 23.5 µM (active). In [2], the activity (max response) was 1.67% and -8.76%.
With `CNC(=O)c1ccc(N2C(=S)N(c3ccc(C#N)c(C(F)(F)F)c3)C(=O)C23CCC3)cc1F`, the Potency in experiment [1] was 18.6 µM (active). The Potency result in [8], in [3], in experiment [4], in experiment [5], in [6] and in [11] was “inactive” throughout. Moreover, in [12], the Potency result was “inactive”.
For the molecule `CC(C)[C@H]1C(=O)N[C@H](CO)Cc2c[nH]c3cccc(c23)N1C`, the Potency in experiment [1] is 0.288 µM (active). Further, the Potency result in [4], in [6], in experiment [11] and in experiment [12] was “inactive” in each case. Besides, the activity (max response) in experiment [2] was -2.75%.
Regarding `COC1CC(OC2CCC3(C)C(=CCC4C3CCC3(C)C(C(C)OC5OC(COC6OC(CO)C(O)C(O)C6O)C(O)C(O)C5O)CCC43O)C2)OC(C)C1OC1OC(C)C(O)C(OC)C1O` (stereo unspecified), the viability, % of control in experiment [1] is 87.9% [at 9.25 µM].
For `CN(C(=O)C(c1ccccc1)c1ccccc1)[C@H](CN1CC[C@H](O)C1)c1ccccc1`, in experiment [1], the Potency is 20.6 µM (active).
Turning to `CN1C(=O)COc2c(C(=O)NC3CN4CCC3CC4)cc(Cl)cc21` (stereo unspecified), the Potency result in experiment [1], in experiment [5], in experiment [6] and in experiment [12] was “inactive” each time. The activity (max response) in experiment [2] is 0.49% and -6.93%.
Consider `Nc1ccccc1C(=O)OCC(O)CO` (stereo unspecified), for which, in experiment [1], the Potency result was “inactive”. In experiment [2], the activity (max response) was 6.9%.
Turning to `C#CC1(O)CCC2C3CCC4=CC(=O)CCC4(C)C3CCC21C` (stereo unspecified), the Potency in experiment [1] is 11.8 µM (active). Also, the Potency entry in [8], in [3], in experiment [4], in experiment [5], in experiment [6] and in experiment [7] was “inactive” throughout. Besides, the Potency result in [11] and in experiment [12] was “inactive” each time. In experiment [2], the activity (max response) was 9.7%.
Regarding `CC[C@H](O)C(C[C@H](C)N(C)C)(c1ccccc1)c1ccccc1`, the Potency entry in experiment [1] was “inactive”. Moreover, in experiment [2], the activity (max response) was -19.9%.
With `CCOC(=O)Nc1ccc(NCc2c(C)cc(C)cc2C)cc1N`, the Potency in [1] was 9.2 µM (active).
Consider `Clc1ccccc1C(c1ccccc1)(c1ccccc1)n1cccn1`, for which the Potency in experiment [1] is 16.6 µM (active). Besides, the Potency result in [8], in [4], in [5], in experiment [6] and in experiment [7] was “inactive” each time. For the same molecule, the activity (max response) in experiment [2] was -15.1%.
Consider `CC(C)(O)C(=O)Nc1ccc([N+](=O)[O-])c(C(F)(F)F)c1`, for which the Potency in [1] was 18.6 µM (active); in [4], 8.33 µM (active); in [5], 8.33 µM (active). In addition, the Potency entry in experiment [6], in experiment [7] and in experiment [12] was “inactive” throughout. Moreover, the activity (max response) in [2] is -7.23%.
`O=C(O)C(=O)c1cn(Cc2ccccc2)c2ccc(-c3ccc(OC(F)(F)F)cc3)cc12`: the Potency in experiment [1] was 20.6 µM (active). Further, the Potency entry in experiment [8], in experiment [9], in experiment [3], in experiment [5] and in [7] was “inactive” in each case.
As for `O=C(C[C@@H]1NCCC[C@H]1O)Cn1cnc2ccccc2c1=O`, the Potency in experiment [1] is 0.231 µM (active).
